The whole screen tested about 53,000 sequences, of which about 3,700 (7%) were called active.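 The calls were made as follows: active = gene knockdowns whose robust z-score for IL-1 alpha signal is at least 2 or at most -2, so actives lie on both sides; inactive = the rest.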 The sample as a whole holds a higher share of actives than the screen did.
Assay: Components of the Cytosolic LPS Sensing Pathway: Gene Identification via Genome-wide siRNA Screen;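 also: robust z of the log signal after scaling to non-targeting control siRNA wells of the plate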
Details: RAW264.7 macrophages, IL-1a HTRF, actives lie on both sides, screened at 100 nM (by protocol), cells primed 5 h with Pam3CSK4 first
Method in brief: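 Using IL-1a HTRF as read-out, the screen measured release from RAW264.7 cells after 48h siRNA knockdown (100 nM), 5 h Pam3CSK4 priming and 24 h cytosolic LipidA. Values were expressed relative to negative-control wells as robust z-scores.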

z-score, active:
GGAAUUCAUCUUACAUUCCTT against Acox3 2.42
GGACACCAUAUGGUUAGCUTT against Tedc1 -2.25
GGAACAUCAUCCACUGGAATT against Crhr1 6
GUGCAGGUCCUAAUCUGAATT against Asb1 2.15
GAAAUAGAGAUGCCUCUCUTT against Olfr1161 2.52
GCCAAUUGGUUCCCUGUAATT against 1700034E13Rik -3.04
CGUAUAAUAACUCCUUAUCTT against Hoxa1 2.17
GGCCCUAGAUGAGCACAAATT against Kcnh3 2.48
GGCUUGAAGCCCUAGUACUTT against Prss30 2.46
GGUCAAUUAUGAAGAGUUUTT against Calm3 3.04
GCAUACCAAUCACAGUCGATT against Dync2li1 -2.55
GGCGGUGGAGGUGAUAUAUTT against Dennd6a -2.01
AUGCUUUGAUCAGUAUGAATT against Vmn1r188 -2.38
GGUGUCAUUCAACUUGCAUTT against Rnase10 -2.55
GGCUGUGAGAUAGAUCUAATT against Arhgef40 2.07
GGAAAUCGAGAGAAAUUCATT against Tead2 2.07
GGCACACACAUCAAAAGGATT against A530021J07Rik -2.63
GCUUGACGCGAACUUACCATT against Endog 2.35
GGAAGAAAUAGAGUUUUACTT against Ephx2 3.42
GGCGGUCAAGUGAGGUUCUTT against Hhex 3.62
GGAUGUGGUGGUAUUAGACTT against Phykpl 2.5
GCAUCCUUGACCGAUACUATT against Psmb2 -2.78

z-score, inactive:
GCAUCUCUCUACCAUUGACTT against Frmd8 0.538
GGUACUACACCUUUGAUGATT against Fibp -0.497
GGAAUAUGUGCAGAAGCUGTT against Fgd2 -1.2
GGGUCAUCCACUUUGUCAGTT against Fam177a -0.584
GGGACAGGAACAAACAAGCTT against Polq 2
GCCAACAGUACUUUGUUAATT against Chordc1 0.589
GGGAUAGGGUUCAAUUAGGTT against Bcl2l13 0.231
GCUAUUUCUGCCUUUAGUCTT against Scamp5 -0.0682
GCAUUUAAAAUACACGGUGTT against Arg1 0.264
GGUUAAGACCUUAAACAGATT against Prl4a1 0.0572
GGAAGCUACAUGCUGUUCCTT against Anln 0.737
CGUGUGUGUCAUGUUACGGTT against Dusp2 -0.901
GGGCAUUAGGGUGGUAGCATT against Gapdhs -0.826
CCAUACCGAUCAAAUUCCCTT against Pfn2 -0.596
GGUCAGCGAACCACGAUAATT against Olfr314 -0.792
GCCUAUGGGUCAUUUCAAATT against Dock11 -0.968
GCUGAAAACUAGUCAGUCCTT against Epn3 -1.07
GGACAAGGUCUUUAAUGUUTT against Fbxo3 -0.263
UUAAGCCGCUUUUGAAGCUTT against Olfr1200 0.812
GGAUGUUGUUUAUCGAGGATT against Med21 -0.572
GAAAAUGGUCACUACUGAGTT against S100a8 -0.0863
GGCCUUGUUUUUAAGUAAATT against Atp12a -0.178
GGCAAUGUCAGAGCUAAUCTT against Mettl25 0.596
GGCUAUAAUGAACCAGCUGTT against Ubr3 -0.208
GCAACCAUCGUAGCAGAUCTT against Aaas 1.54
GGAAGUGGAACACAUGAUCTT against Zfp346 -0.449
GGUAAGAGGAUGGACACAATT against Chst1 1.08
GGAGAGCUCCUAUAAUCCUTT against Plau 0.267
GGACCUAAAGAAUUCAUCGTT against Unc79 0.109
GGAGAAAAAGAUCUCAGCUTT against D830039M14Rik -0.021
GCCAGAACCUGACUUAUAUTT against Mia2 -0.0793
GGAUGAUGACGACAUUGAUTT against Eef1b2 0.292
GGACAGCUGGACCUAAAGGTT against Slco4a1 -0.417
AUCUCUCCUGUUCUAACACTT against Olfr26 -0.242
CCACACUUUUCAGUAUAAUTT against Lin54 0.897
GGAUGAACCAAGCUACUGCTT against Gba2 -0.541
CCCUAGUUUAUCUCCGGAUTT against Lhx1 1.15
GGCAACUGUUUCUGCUCCGTT against Ap4e1 -0.746
GGAAGUUUGUUUGCUGUUATT against Slx4ip 1.08
GGUAGAGCUGCACUUUGGATT against Hddc3 -1.43
GCUCUAUAGUGACCAAUGUTT against Gcgr -0.072
GGUCCCAACGAAGAAACCATT against Cd55 0.475
GGGAAAAUAUCUCAUAUCATT against Colec10 -0.944
GCACACGUCCUAUAAAAAUTT against Rad54b 0.532
GGUCCAAGCCUUUUCUAGATT against Glmp 0.305
GGUUUUACAUUCUGUGUUUTT against Spata9 -0.898
GGGAAGUUGUCUGACUAUUTT against Cyc1 0.225
GCAUAAUGGAUGGAAAGUCTT against Tasp1 1.1
GGUUGACCCACUGAAAAUUTT against Marveld1 -0.112
CGUGGACAUCGAUAUCACCTT against Slc26a8 -0.737
CCACUAUGAAUCGUGGUUCTT against Sp6 0.731
GGAUGUUGAUUUUCAUGGUTT against Grpel2 1.13
CGAGACAGUUUCCAUAGCGTT against Spen -0.271
GGAAGAAGAUAAAGAGCGGTT against Nrgn -0.708
GGUUCACUCCUGAUACCACTT against Ddo 1.29
GCGAUUGUCAUUCUCUUUUTT against Jak3 0.711
GGAUGCUGAGCUUUCUGACTT against Fchsd1 0.476
GGACGGCAAAUUUGGUUUCTT against Mmp9 1.28
GGUACCUCUACACAGAUGATT against Fgf21 0.0136
GGAGGUGAACAGAUCUCACTT against Fubp1 0.391
GGGUUUCUUGUUUCUUAGATT against Aldh6a1 -0.00669
GGACCAUACAUAUUCAAAATT against Aph1b 0.0294
CCUUCAAGUACUUUCUCCGTT against Dcakd 1.22
GGUUGGUGAACUUGGAGGUTT against Hspa1a 1.41
GGUCAUUCAGCUGGAAGAUTT against Zfp143 -1.07
GGUGUUUUAUACACUCUGUTT against Mgme1 -1.85
GGCUAAAUUCUACUUGAUATT against Ppfibp1 -1.89
GGUCCACACCAGACAUCAATT against Wfdc5 0.263
GGAUACGCUUGUCCCACCATT against Mdm1 -0.649
CCACAGGUUACAACAUAAATT against Pign -1.45
GAACCCUCAUGAGGGUUACTT against C1ql1 0.177
GGCACUCAGCAAGAUUGUATT against Nr2c2ap -0.28
GGGUAACUGGUUUGUAUGATT against Gm4814 1.34
CGAUAUGUGUUUGUAAUGGTT against Atp6v1d -0.853
GGAUGAUUAUUGGAGCUAUTT against Vtn 0.128
CCUCUUCUUGUUUCAAGGGTT against Piezo2 0.062
GGAAGAUUCCGACUUUAUUTT against Irs4 0.69
GGAUAUUAUGUCUUUGCUATT against Ints2 0.499
CCUACGCCAAGCAGUAUGATT against Mcm3 0.286
GCACCAUGUAUACAAAAGATT against Pcdhb3 0.0679
GGAAAUCAUCUUUUCAGAUTT against Slc7a12 -0.443
GGCUCAAAUACAGGAAAUUTT against Tmem45b 0.498
GGUAAUAAACGGUAAAUUGTT against B430306N03Rik -0.763
GCCGAGUGAAUGAAAGGACTT against Ppp1r32 -0.758
GGAUUUGAGUUGAAGCGUGTT against Zscan20 -0.129
UGCCUCAAUCAUAAGUCCCTT against Olfr730 -0.551

Reference: PubChem BioAssay AID1508600 (Functional Genomics Laboratory (NCATS/FGL), 2020)
